Many of the other results were omitted from the sample, so hits are more common in it than they were.
CHX counter: counter-screen hit for Shiga toxin inhibitors, cycloheximide; max response, %; 300,000 compounds, 12% hits; AID 2314; cell reporter, cycloheximide protein synthesis inhibition counterscreen; in the data active = max response mostly above about 13%, no sharp cut-off; inactive = mostly below about 14%; note: read at 38.3 µM for the half of the compounds with a filed dose; 0% is about no effect
Shiga inhibitor: inhibitors of Shiga toxin in Vero cells. Vero cells, Shiga toxin protein synthesis inhibition reporter. inhibition, % at 38.7 µM. 290,000 compounds, 9.2% hits; in the data active = inhibition mostly above about 28%, no sharp cut-off; inactive = mostly below about 43%; note: 0% is about no effect
Giardia FBPA inh: blocks Giardia fructose-bisphosphate aldolase activity; A8B2U2; purified Giardia FBPA; Potency, µM (top dose mostly 59.6 µM), inactives show at the highest dose activity, negative = inhibition, usual class: inhibitors; 290,000 compounds, 0.71% hits; AID 2451; note: potency is the fitted concentration of half-maximal effect; % is set by controls: 0 for no effect and ±100 for the full control effect; nearly all actives have a fitted effect of over 55% in size
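40 nM FBPA preincubated 10 min at RT with compound (up to 57.5 uM final), then substrate plus GAPDH/TPI/NAD/arsenate coupling and diaphorase/resazurin added. Fluorescence read after 20 min at RT, 525/598 nm.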
Sm TGR inh: inhibitors of Schistosoma mansoni thioredoxin glutathione reductase; purified TGR, DTNB reduction, TNB absorbance 405 nm; Potency, µM (highest dose often 114 µM), for the others: top-dose activity change, negative = inhibition, actives largely listed as inhibitors; Q962Y6; 360,000 compounds, 3% hits; note: potency is the fitted concentration of half-maximal effect; % is set by controls: 0 for no effect and ±100 for the full control effect; nearly all actives have a fitted effect of over 60% in size
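First, TGR (20 nM dispensed) and NADPH were mixed with compound. Second, a 15 min room-temperature incubation followed. Third, further NADPH and then DTNB were added to start the reaction. Finally, TNB absorbance was monitored kinetically.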
TbPYK inhibitor: inhibitors of Trypanosoma brucei pyruvate kinase; Q57TT1; TbPYK enzyme, Kinase-Glo Plus ATP luminescence, 45 min; Potency, µM (series often up to 76.8 µM), for inactives: at the top dose activity, negative = inhibition, hits mostly inhibitors; 410,000 compounds, 0.12% hits; AID 624173; note: potency is the fitted concentration of half-maximal effect; % is set by controls: 0 for no effect and ±100 for the full control effect; nearly all actives have a fitted effect of over 50% in size
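Enzyme and substrate buffer are dispensed first and compound is pin-transferred. ADP at 130 uM final then starts the reaction, which runs 45 min at room temperature. Detection reagent is added for 10 min before luminescence is imaged.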
LmPK inhibitor: inhibitors of Leishmania mexicana pyruvate kinase; Q27686; purified LmPK, Kinase-Glo ATP luminescence, 1 h; Potency, µM (titrated, usually from 57.5 µM), for the others: at the top dose activity change, negative = inhibition, usual class: inhibitors; 290,000 compounds, 0.37% hits; AID 1721; note: potency is the fitted concentration of half-maximal effect; % is set by controls: 0 for no effect and ±100 for the full control effect
Target sequence (Q27686 whole entry, looked up): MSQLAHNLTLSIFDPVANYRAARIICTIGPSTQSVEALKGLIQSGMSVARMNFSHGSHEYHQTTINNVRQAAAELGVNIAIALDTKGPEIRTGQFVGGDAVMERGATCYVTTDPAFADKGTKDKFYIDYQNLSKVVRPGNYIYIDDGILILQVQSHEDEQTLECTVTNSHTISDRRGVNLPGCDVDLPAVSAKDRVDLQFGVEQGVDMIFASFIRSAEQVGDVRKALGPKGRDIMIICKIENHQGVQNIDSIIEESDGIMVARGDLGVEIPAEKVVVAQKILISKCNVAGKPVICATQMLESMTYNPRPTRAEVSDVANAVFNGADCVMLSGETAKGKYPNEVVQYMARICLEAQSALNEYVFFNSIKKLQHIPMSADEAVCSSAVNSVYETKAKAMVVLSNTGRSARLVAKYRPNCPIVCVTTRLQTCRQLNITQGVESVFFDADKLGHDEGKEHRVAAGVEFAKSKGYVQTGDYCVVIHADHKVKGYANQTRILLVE
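Purified LmPK (0.1 nM) converted ADP (0.1 mM) to ATP with PEP (0.5 mM) in imidazole buffer pH 7.2 with KCl and MgCl2, 1 h at room temperature. ATP was read by Kinase-Glo luminescence; data normalized to uninhibited and no-enzyme controls.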
* marks the source's active call; other numbers are inactive results; ? = inconclusive; · = no result shown; [ ] = another dose, or the depositor's remark. Unless noted, calls come from the whole dose curve; as a rule, active = well fitted curve in the direction sought with a large enough effect; inconclusive = small, poorly fitted or top-dose-only effect, or another doubt; inactive = no such curve, though single readings can be large; an effect the other way counts as inactive or inconclusive.

SMILES	CHX counter	Shiga inhibitor	Giardia FBPA inh	Sm TGR inh	TbPYK inhibitor	LmPK inhibitor
CCOc1ccccc1NC(=O)Cn1c(=O)n(CCC(=O)NCc2ccc3c(c2)OCO3)c(=O)c2ccccc21	·	·	·	18%	3%	·
COc1ccccc1NC(=O)COc1ccc(CO)cc1Cl	32*	57*	-2%	-10%	-1%	6%
Nc1ccccc1C(=O)NCc1ccco1	-1	16	9%	?	0%	-4%
COc1ccccc1N1CCN(/N=C/c2cc([N+](=O)[O-])ccc2Cl)CC1	0	-7	3%	0%	3%	-6%
O=C(Nc1ccc(N2CCCC2)c(Cl)c1)c1ccco1	32*	92*	-18%	-28%	-3%	-20%
Cc1ccc(C(C[N+](=O)[O-])c2c(C)[nH]n(-c3ccccc3)c2=O)cc1 (centres undefined)	2	-15	?	-33%	5%	0%
O=C(CSc1nccn1Cc1ccccc1)Nc1ccccc1	18*	33*	·	4%	-2%	-1%
COc1cc(NC(=O)C/C(C)=N/NC(=O)Cc2ccccc2)c(OC)cc1Cl	10	-3	4%	-4%	-11%	1%
CCN(CC)S(=O)(=O)c1ccc(NC(=O)CC(NC(C)=O)c2ccccc2)cc1 (centres undefined)	-7	-9	0%	-2%	-5%	6%
O=c1c2ccccc2ncn1CCCSc1ccccc1	9.6*	24	3%	14%	-2%	-4%
COc1ccc(/C(C)=N/NC(=O)CNC(=O)c2ccco2)c(OC)c1	-4	-7	-14%	-23%	1%	6%
Cc1ccc2sc(NC(=O)c3ccc4c(c3)OCCO4)nc2c1C	·	·	·	9%	7%	·
COc1cc(C(=O)N/N=C/c2sc(N3CCOCC3)nc2-c2ccccc2)cc(OC)c1OC	-4	20	0%	0%	0%	4%
COc1ccccc1C(C)NC(=O)CCNC(=O)c1ccc(Cl)cc1 (centres undefined)	·	·	·	·	-6%	·
CC(C)NC(=S)Nc1ccc(Oc2ccccc2)cc1	15	29*	8%	7%	-1%	6%
O=C(/C=C/c1ccccc1)c1ccc(O)cc1	·	·	-1%	·	·	·
COc1ccc2sc(NC(C)=O)nc2c1	34*	64*	2%	6%	-1%	-28%
CCc1ccc(CNC(=O)c2ccc3nc(C4CCCCC4)oc3c2)nc1	46*	33*	·	-22%	·	1%
Cc1ccc(C(=O)NCc2ccc3c(c2)CCO3)cc1C	22*	57*	4%	-9%	-6%	-7%
CC1(C)OC(=O)C(=Cc2ccc(-c3ccc(Cl)c(C(=O)O)c3)o2)C(=O)O1	8	-15	-16%	-6%	16µM*	32%
Cc1ccc(NC(=O)C2CCCN(C(=O)c3ccc(Cl)cc3)C2)cc1C (centres undefined)	40*	72*	-3%	3%	1%	8%
O=C(Nc1ccc(OC(F)F)cc1)Nc1cccc(C(F)(F)F)c1	12*	-1	-9%	12%	5%	5%
Cc1occc1-c1n[nH]c(=S)n1-c1ccccc1	-4	3	-8%	7%	18µM*	?
CCOC(=O)c1ccc(NC(=O)N(CC)CC)cc1	37*	62*	2%	3%	-13%	-4%
CCOC(=O)[C@]1(C(NC(=O)OC)c2cccc(F)c2)CCCC1=O (some centres undefined)	·	·	0%[12.9 µM]	·	·	·
SMILES	CHX counter	Shiga inhibitor	Giardia FBPA inh	Sm TGR inh	TbPYK inhibitor	LmPK inhibitor
COc1ccc(-c2cc(-c3n[nH]c(=S)n3-c3cc(OC)ccc3OC)[nH]n2)cc1	-6	-10	5%	-19%	?	?
CSc1nc(C)cc(Nc2c(C)cc(C)cc2C)n1	·	·	·	-2%	2%	·
O=C(CCN1Cc2ccccc2C1)c1ccc2c(c1)OCCO2	19*	37	-6%	0.89µM*	?	0%
Nc1c[n+](N2CCOCC2)no1	·	·	2%	·	1%	·
COc1ccccc1NC(=O)C1CCN(C(=O)c2sc3nc[nH]c(=O)c3c2C)CC1	·	·	·	-7%	-4%	·
Fc1ccccc1-c1n[nH]c(=S)n1Cc1ccccc1	-3	-4	24%	-2%	?	?
O=C(CSc1nccn1Cc1ccccc1)Nc1nc2ccccc2s1	·	·	·	2%	2%	·
CCN(CC)c1ccc(/C=N/NC(=O)CN2CCCc3ccccc32)cc1	1	-11	-8%	0%	3%	1%
COc1ccc(OC)c(/C=N/NC(=O)CCc2ccc(O)c(O)c2)c1	5	15	-11%	20µM*	-13%	2%
O=C(CSc1nnc(Cc2ccccc2)n1Cc1ccccc1)NCc1ccco1	12	23*	5%	-33%	2%	6%
O=C(/C=C/c1c[nH]c2ccccc12)c1cccc2ccccc12	28*	37*	-28%	-25%	4%	3%
COc1ccc(N/C=C(\C=C\C#N)S(=O)(=O)c2ccccc2)cc1	-4	-13	4%	6.3µM*	0%	5%
COc1ccc(CNC(=O)c2ccc3c(c2)N(Cc2cc(C)ccc2C)C(=O)CS3)cc1	·	·	·	-5%	2%	·
COc1ccc(C)cc1COC(=O)c1[nH]c(C)c(C(C)=O)c1C	-2	5	10%	?	-12%	1%
COc1ccc(CCn2c(C)cc(C(=O)CCl)c2C)cc1OC	-2	-24	-5%	11µM*	-3%	6%
Cc1ccc(NC(=O)c2[nH]cnc2C(=O)NN)cc1	26*	71*	6%	-3%	-4%	-8%
COC(=O)C1=C(c2ccc(C(C)=O)cc2)C[C@@H]2CC[C@H]1N2C(=O)NCC1CC1	·	·	·	22µM*	0%	·
CC1CCCN(c2sc(S(C)(=O)=O)nc2S(=O)(=O)c2ccc(Cl)cc2)C1 (centres undefined)	-2	-6	·	-21%	-3%	6%
O=Cc1ccc(C(=O)OCC(=O)N2CCCC2)cc1	-2	18	5%	-3%	1%	-3%
COc1cc(O)c(C(=O)O)c(-c2cc(O)c(O)cc2C)c1	3	8	16%	0.16µM*	10µM*	?
Cc1ccc2cc(CN(CC3CCCO3)C(=S)NCc3ccco3)c(=O)[nH]c2c1C (centres undefined)	-1	-10	-7%	-19%	-15%	-3%
c1ccc(CNCC2COc3ccccc3O2)cc1 (centres undefined)	2	49*	-18%	-8%	3%	1%
CCc1c(-c2ccccc2)nc2sc3c(c2c1N)CCCC3	19*	64	-11%	10%	2%	3%
Oc1ccc(Br)cc1CN1CCCCCCC1	-1	4	-10%	-1%	-2%	-6%
O=C(c1ccco1)N(Cc1cc2ccccc2[nH]c1=O)CC1CCCO1 (centres undefined)	-2	-16	2%	-7%	-3%	10%
